Compound in the assay: CN[C@@H]1C[C@H]2O[C@@](C)([C@@H]1OC)n1c3ccccc3c3c4c(c5c6ccccc6n2c5c31)C(=O)NC4 [staurosporine]
Put plainly: log2 fold change of tryptic peptide abundance, ligand vs vehicle (limited proteolysis) (log2 ratio); higher = more trypsin-susceptible (destabilized). The note with it: ligand concentration: 20 uM; sample: mouse liver crude lysate; replicate design: treated separately.
Chain of UniProt Q9WV60 (Q9WV60 whole entry, looked up): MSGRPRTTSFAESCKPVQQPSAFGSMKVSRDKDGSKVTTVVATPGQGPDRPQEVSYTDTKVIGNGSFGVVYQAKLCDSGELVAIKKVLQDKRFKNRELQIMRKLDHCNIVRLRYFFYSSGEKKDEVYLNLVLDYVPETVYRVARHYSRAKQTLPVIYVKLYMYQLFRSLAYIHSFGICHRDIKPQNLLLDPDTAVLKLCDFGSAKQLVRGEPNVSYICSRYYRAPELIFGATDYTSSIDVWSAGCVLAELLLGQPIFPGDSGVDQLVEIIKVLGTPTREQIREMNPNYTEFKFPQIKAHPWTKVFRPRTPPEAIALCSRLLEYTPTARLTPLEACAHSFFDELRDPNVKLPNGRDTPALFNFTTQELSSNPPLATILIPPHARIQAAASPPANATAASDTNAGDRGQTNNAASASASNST
Chain of UniProt Q9WVD5 (Q9WVD5 whole entry): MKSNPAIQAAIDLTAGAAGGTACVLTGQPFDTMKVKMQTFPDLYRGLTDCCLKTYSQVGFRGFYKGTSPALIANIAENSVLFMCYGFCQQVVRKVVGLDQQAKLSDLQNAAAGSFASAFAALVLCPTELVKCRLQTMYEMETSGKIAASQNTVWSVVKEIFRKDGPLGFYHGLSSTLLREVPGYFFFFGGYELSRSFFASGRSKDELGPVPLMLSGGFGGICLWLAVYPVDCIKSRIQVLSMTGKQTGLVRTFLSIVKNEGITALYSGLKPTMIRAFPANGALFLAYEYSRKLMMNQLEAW
Chain of UniProt Q62445 (Q62445 whole entry): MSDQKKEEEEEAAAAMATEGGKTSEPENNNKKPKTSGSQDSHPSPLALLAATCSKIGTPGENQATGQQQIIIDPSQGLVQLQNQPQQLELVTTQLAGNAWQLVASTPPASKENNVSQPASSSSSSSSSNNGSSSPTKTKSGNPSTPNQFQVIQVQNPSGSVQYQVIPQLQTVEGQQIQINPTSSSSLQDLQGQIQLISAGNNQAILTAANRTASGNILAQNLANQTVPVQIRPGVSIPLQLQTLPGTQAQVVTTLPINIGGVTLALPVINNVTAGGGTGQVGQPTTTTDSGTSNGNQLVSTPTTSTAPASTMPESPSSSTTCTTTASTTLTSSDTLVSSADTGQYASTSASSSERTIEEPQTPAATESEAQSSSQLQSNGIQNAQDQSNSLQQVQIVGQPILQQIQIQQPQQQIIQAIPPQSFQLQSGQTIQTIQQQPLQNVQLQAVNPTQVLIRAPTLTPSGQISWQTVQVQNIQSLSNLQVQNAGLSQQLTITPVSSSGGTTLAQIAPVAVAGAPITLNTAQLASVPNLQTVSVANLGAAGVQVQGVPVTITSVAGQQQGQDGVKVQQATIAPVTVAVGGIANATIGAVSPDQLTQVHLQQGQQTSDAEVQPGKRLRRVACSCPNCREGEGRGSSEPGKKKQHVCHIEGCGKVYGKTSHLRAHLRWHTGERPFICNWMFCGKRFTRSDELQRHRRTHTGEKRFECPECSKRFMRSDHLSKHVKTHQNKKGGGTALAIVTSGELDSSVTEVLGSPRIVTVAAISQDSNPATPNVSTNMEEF
Chain of UniProt Q68FL6 (Q68FL6 whole entry): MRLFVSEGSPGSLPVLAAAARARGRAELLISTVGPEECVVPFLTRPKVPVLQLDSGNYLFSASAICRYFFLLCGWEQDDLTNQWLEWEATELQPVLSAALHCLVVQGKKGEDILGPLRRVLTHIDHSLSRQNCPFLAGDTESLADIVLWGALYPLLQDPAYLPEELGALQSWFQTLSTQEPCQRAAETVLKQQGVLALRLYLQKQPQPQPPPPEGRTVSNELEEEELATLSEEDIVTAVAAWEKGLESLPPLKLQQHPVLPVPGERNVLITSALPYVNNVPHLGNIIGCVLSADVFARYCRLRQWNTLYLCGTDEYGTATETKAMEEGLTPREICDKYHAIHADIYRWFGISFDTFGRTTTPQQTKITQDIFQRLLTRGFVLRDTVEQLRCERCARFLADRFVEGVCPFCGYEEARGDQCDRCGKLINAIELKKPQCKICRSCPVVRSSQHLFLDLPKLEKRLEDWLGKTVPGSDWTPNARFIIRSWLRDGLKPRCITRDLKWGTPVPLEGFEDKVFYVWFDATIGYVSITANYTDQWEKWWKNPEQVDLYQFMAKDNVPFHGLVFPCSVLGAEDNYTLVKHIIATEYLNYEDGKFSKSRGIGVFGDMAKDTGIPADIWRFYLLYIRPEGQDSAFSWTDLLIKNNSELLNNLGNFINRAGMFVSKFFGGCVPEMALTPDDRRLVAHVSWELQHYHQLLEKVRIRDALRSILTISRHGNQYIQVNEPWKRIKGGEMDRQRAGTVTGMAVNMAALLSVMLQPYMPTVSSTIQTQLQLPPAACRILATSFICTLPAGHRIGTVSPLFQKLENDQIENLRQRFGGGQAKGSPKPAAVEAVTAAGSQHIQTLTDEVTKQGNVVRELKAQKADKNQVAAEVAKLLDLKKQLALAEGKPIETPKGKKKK
Chain of UniProt Q91VF2 (Q91VF2 whole entry): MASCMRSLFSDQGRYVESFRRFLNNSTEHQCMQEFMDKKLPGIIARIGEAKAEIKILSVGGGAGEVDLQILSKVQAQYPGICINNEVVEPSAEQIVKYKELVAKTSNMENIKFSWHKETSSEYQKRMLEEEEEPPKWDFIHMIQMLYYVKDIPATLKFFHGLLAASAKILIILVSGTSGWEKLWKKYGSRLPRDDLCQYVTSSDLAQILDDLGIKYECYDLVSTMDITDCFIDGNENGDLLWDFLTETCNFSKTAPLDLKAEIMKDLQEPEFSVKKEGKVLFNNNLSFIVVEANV
Chain of UniProt O88455 (O88455 whole entry): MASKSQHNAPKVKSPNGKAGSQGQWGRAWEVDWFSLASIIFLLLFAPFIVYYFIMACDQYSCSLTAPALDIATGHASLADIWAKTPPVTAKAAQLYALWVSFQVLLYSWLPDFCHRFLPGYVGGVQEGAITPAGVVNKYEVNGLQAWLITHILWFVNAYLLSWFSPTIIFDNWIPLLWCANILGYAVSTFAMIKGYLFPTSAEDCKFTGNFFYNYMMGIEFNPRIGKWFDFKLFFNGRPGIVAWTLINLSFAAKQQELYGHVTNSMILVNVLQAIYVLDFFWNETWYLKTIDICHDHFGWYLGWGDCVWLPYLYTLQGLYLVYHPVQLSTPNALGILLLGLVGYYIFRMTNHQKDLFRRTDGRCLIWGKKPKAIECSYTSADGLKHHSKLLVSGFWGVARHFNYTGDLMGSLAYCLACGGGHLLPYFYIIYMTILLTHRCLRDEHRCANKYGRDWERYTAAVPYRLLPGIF
Chain of UniProt P63158 (P63158 whole entry): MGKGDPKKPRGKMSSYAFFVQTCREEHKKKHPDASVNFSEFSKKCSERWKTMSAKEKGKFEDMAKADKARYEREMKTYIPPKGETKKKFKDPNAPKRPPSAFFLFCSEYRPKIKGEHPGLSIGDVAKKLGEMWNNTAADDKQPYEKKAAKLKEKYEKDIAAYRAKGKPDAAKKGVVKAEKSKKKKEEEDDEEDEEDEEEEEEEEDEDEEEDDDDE
Chain of UniProt Q9WV55 (Q9WV55 whole entry): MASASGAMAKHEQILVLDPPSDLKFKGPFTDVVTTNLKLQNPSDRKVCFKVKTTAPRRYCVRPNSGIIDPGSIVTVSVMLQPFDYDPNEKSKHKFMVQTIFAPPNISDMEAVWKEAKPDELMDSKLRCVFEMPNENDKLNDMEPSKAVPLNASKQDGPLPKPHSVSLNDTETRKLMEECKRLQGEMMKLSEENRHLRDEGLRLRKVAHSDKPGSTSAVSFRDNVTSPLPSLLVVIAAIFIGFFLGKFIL
Chain of UniProt P56395 (P56395 whole entry): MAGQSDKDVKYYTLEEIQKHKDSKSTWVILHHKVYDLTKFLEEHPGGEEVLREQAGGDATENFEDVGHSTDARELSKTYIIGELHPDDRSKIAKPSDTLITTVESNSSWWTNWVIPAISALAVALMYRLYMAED
Chain of UniProt Q8BTW9 (Q8BTW9 whole entry): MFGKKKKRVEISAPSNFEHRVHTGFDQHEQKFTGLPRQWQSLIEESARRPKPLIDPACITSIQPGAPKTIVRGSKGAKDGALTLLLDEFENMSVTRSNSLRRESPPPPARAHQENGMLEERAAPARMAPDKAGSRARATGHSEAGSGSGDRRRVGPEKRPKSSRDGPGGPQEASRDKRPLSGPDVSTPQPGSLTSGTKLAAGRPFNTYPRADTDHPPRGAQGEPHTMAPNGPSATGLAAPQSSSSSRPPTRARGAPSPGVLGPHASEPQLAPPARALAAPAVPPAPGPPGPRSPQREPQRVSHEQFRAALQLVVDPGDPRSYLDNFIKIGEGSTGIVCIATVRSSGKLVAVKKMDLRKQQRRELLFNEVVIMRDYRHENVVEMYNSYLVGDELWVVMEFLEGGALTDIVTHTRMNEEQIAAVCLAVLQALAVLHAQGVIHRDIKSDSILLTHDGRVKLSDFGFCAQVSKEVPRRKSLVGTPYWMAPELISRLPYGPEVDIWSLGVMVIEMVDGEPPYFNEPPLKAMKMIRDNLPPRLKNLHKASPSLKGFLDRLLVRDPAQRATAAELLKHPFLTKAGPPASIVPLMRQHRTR
Chain of UniProt Q91XD8 (Q91XD8 whole entry): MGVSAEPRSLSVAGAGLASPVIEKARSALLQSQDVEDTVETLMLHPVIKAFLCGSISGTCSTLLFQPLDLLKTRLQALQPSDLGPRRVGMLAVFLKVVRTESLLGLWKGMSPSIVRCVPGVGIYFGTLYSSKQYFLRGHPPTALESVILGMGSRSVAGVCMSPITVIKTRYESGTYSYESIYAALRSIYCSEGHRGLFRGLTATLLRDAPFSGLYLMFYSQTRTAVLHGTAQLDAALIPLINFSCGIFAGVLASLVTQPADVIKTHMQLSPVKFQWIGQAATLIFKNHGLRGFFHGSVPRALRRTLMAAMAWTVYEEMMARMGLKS
Chain of UniProt Q9Z1R3 (Q9Z1R3 whole entry): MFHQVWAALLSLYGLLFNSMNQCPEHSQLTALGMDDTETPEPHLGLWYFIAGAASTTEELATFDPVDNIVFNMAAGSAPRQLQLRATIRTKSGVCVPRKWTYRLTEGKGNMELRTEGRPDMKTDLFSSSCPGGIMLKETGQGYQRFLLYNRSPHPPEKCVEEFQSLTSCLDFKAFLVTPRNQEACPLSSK
“UniProt P56395 (peptide sequence: YYTLEEIQK, peptide start residue: 11)”: the log2 fold change was 0.367.

For the target “UniProt Q64459 (peptide sequence: ALLSPTFTSGK, peptide start residue: 131)”, the log2 fold change is -0.273.

For “UniProt Q60737 (peptide sequence: VYTDVNTHRPR, peptide start residue: 11)”, the log2 fold change amounted to 0.264.

On to “UniProt P70451 (peptide sequence: NCLVGENNTLK, peptide start residue: 690)”, for which the log2 fold change is -2.

Regarding “UniProt Q62445 (peptide sequence: RFECPECSKR, peptide start residue: 704)”, the log2 fold change was -1.

As for “UniProt P11798 (peptide sequence: DLKPENLLLASK, peptide start residue: 136)”, the log2 fold change was -3.02.

Consider “UniProt O88451 (peptide sequence: LWDQTSSEVK, peptide start residue: 225)”, for which the log2 fold change was -0.709.

Consider “UniProt Q91XD8 (peptide sequence: LQALQPSDLGPR, peptide start residue: 75)”, for which the log2 fold change is -0.916.

As to “UniProt O88455 (peptide sequence: LLVSGFWGVAR, peptide start residue: 390)”, the log2 fold change was 0.757.

For the target “UniProt Q68FL6 (peptide sequence: GIGVFGDMAK, peptide start residue: 601)”, the log2 fold change came out at 0.564.

In the case of “UniProt Q8BTW9 (peptide sequence: SYLDNFIK, peptide start residue: 321)”, the log2 fold change is -1.86.

With “UniProt Q9EPE9 (peptide sequence: EVTPVSSIPIETHR, peptide start residue: 553)”, the log2 fold change was -0.718.

Turning to “UniProt Q76M72 (peptide sequence: WLIVTNKPQK, peptide start residue: 285)”, the log2 fold change is -2.63.

With “UniProt Q9WV55 (peptide sequence: KVAHSDKPGSTSAVSFR, peptide start residue: 205)”, the log2 fold change came out at 0.313.

In the case of “UniProt P63158 (peptide sequence: HPDASVNFSEFSKKCSER, peptide start residue: 31)”, the log2 fold change is -0.395.

“UniProt Q91VF2 (peptide sequence: TSNMENIK, peptide start residue: 105)”: the log2 fold change came out at 0.598.

As for “UniProt Q9Z1R3 (peptide sequence: TEGRPDMK, peptide start residue: 115)”, the log2 fold change came to 1.56.

Consider “UniProt Q01705 (peptide sequence: QWTQQHLDAADLR, peptide start residue: 1832)”, for which the log2 fold change is -0.742.

In the case of “UniProt Q00623 (peptide sequence: TQLAPHSEQMR, peptide start residue: 184)”, the log2 fold change worked out at 0.455.

Consider “UniProt P31938 (peptide sequence: VSHKPSGLVMAR, peptide start residue: 85)”, for which the log2 fold change is -0.899.

Take “UniProt P20444 (peptide sequence: LGCGPEGER, peptide start residue: 581)”: the log2 fold change is -2.63.

“UniProt P98154 (peptide sequence: GGDPTHFHTVNVAQPVR, peptide start residue: 89)”: the log2 fold change is -1.16.

Turning to “UniProt Q8JZY4 (peptide sequence: YLYLCVFHK, peptide start residue: 178)”, the log2 fold change is 0.47.

As for “UniProt O09110 (peptide sequence: TFITIGDR, peptide start residue: 48)”, the log2 fold change is -0.503.

Turning to “UniProt Q9WVD5 (peptide sequence: TYSQVGFR, peptide start residue: 54)”, the log2 fold change was -1.35.

Consider “UniProt Q62120 (peptide sequence: VLPQDKEYYK, peptide start residue: 1000)”, for which the log2 fold change is -1.02.

As to “UniProt A2A8Z1 (peptide sequence: VVLPTFILERR, peptide start residue: 391)”, the log2 fold change was found to be 0.538.

Regarding “UniProt Q9WV60 (peptide sequence: LCDSGELVAIKK, peptide start residue: 75)”, the log2 fold change was -4.12.

Consider “UniProt Q9QZ05 (peptide sequence: DLKPVNIFLDSDDHVK, peptide start residue: 846)”, for which the log2 fold change was -1.48.

For the target “UniProt Q80ZM8 (peptide sequence: YFNPCYATAR, peptide start residue: 227)”, the log2 fold change is 1.12.

Regarding “UniProt E9Q3L2 (peptide sequence: ACLSALSEVK, peptide start residue: 1763)”, the log2 fold change was -0.812.

The values are drawn from the supplement of paper PMC12819154, “High-throughput peptide-centric local stability assay extends protein–ligand identification to membrane proteins, tissues and bacteria” (Nature Structural & Molecular Biology, 2025).
